The list is not random: actives were taken first. Their share in the collection is about 7.5%.
NPC1 promoter act – qHTS Assay for NPC1 Promoter Activators; Huh7 NPC1 promoter luciferase reporter, 24 h; 320,000 compounds, 2.4% hits; Potency, µM (highest dose often 9.22 µM), actives largely listed as activators; AID 485313, 2010; further: nearly all actives have a fitted effect of over 60% in size
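Stably transfected Huh7 (NPC1 promoter→luciferase), 1500 cells/well in Opti-MEM + 10% FBS, 2 h settle, then compound 24 h at 37 °C. Luminescence after 10 min with Amplite reagent.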
ELG1 genotoxic – qHTS screen for small molecules that induce genotoxicity in human embryonic kidney (HEK293T) cells expressing luciferase-tagged ELG1 | Potency, µM (top dose mostly 46 µM), hits mostly activators | HEK293T ELG1-luciferase reporter, luminescence, 16 h | 330,000 compounds, 1.3% hits; further: nearly all actives have a fitted effect of over 60% in size
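HEK293T cells expressing luciferase-tagged ELG1 were treated with compound or DMSO for 16 hr at 37°C. Luciferase activity was then read after 30 min with ONE-Glo at room temperature; rising signal flags genetic stress.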
Rab9 prom act – qHTS Assay for Rab9 Promoter Activators; AID 485297, 2010; Huh7 Rab9 promoter-luciferase reporter, luminescence, 24 h; Potency, µM (top dose mostly 9.22 µM), hits mostly activators; 320,000 compounds, 2.8% hits; further: nearly all actives have a fitted effect of over 60% in size
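Stable Rab9-luc Huh7, 1500 cells/well, 2 h settle; cmpd in DMSO, 24 h, 37 °C/5% CO2; luciferase reagent 10 min RT; luminescence.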
FLuc counter – qHTS profiling assay for firefly luciferase inhibitor/activator using purifed enzyme and Km concentrations of substrates (counterscreen for miR-21 project). 360,000 compounds, 6.9% hits. purified FLuc, Km substrates, luminescence inhibition. Potency, µM (doses to about 57.5 µM), usual class: inhibitors. Luciferin 4-monooxygenase (Photinus pyralis), P08659; further: nearly all actives have a fitted effect of over 55% in size
Target sequence (P08659 whole entry, looked up): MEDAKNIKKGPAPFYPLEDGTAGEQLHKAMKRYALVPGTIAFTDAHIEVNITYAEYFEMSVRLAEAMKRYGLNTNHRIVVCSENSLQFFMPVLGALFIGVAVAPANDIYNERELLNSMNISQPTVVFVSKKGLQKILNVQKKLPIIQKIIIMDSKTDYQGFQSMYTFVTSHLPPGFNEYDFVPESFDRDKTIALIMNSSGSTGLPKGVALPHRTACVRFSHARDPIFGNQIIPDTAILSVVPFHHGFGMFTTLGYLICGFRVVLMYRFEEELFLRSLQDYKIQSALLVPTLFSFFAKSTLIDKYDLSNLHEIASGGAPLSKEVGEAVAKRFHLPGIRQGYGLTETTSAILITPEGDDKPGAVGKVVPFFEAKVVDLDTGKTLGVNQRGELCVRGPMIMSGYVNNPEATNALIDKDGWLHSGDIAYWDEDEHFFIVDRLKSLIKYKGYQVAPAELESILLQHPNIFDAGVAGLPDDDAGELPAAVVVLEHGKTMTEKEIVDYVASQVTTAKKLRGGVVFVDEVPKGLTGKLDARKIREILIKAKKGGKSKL
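Purified P. pyralis luciferase (10nM final) with 10uM D-luciferin and 10uM ATP (Km levels) in 50mM Tris acetate pH 7.5, 10mM Mg acetate, 0.01% Tween-20, 0.05% BSA; qHTS 6-point titration, ~60 µM downward; luminescence read.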
SMN2 splice up – qHTS Assay for Enhancers of SMN2 Splice Variant Expression; 210,000 compounds, 2.8% hits; Potency, µM (highest dose often 46.1 µM), actives largely listed as activators; AID 1458, 2008; HEK293 SMN2-luciferase splicing reporter, luminescence, 30-36 h; further: nearly all actives have a fitted effect of over 55% in size
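qHTS luciferase splicing reporter: luminescence rises when SMN2 exon 7 is included in transfected HEK293 cells. Compound exposure lasted 30-36 h at 37C, with 4.5 mM final sodium butyrate as control, followed by a ONE-Glo read.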
A number is an active result; 0 = inactive; ? = inconclusive; - = not tested or not shown. The call rests on the fitted dose curve; in most records, active means well fitted curve in the direction sought with a large enough effect; inconclusive means small, poorly fitted or top-dose-only effect, or another doubt; inactive means no such curve, though single readings can be large; an effect the other way counts as inactive or inconclusive.

SMILES	NPC1 promoter act	ELG1 genotoxic	Rab9 prom act	FLuc counter	SMN2 splice up
COc1ccc(-c2nc(NC(=O)CSc3nnc4ccccn34)ns2)cc1	0	0	0	12µM	0
CC(C)Cn1cnc2c1c(=O)[nH]c(=O)n2Cc1ccccc1	0	0	0	0	-
COc1cccc(NC(=O)CN(C)S(=O)(=O)c2ccc3nc(C)sc3c2)c1	-	-	-	0	0
O=C(Nc1ccon1)c1ccc2c(c1)OCO2	0	?	?	?	?
O=C(N/N=C/C(Br)=C/c1ccccc1)c1ccccc1F	3.55µM	18.3µM	3.16µM	10.7µM	-
CCC1CN(C(=O)N2CCC(C(=O)NCc3ccco3)CC2)c2cc(C)ccc2O1 (configuration not stated)	0	0	0	0	-
Cc1nn(-c2nc3ccccc3s2)c(C)c1Oc1ccccc1O	3.55µM	?	3.16µM	2.39µM	?
COCCNc1c(-c2ccc(OC)cc2)nc2ccc(Cl)cn12	0	0	?	11µM	0
NC(=O)c1ccccc1NC(=O)CCCc1ccccc1	0	0	0	?	-
COc1ccc(Br)c(/C=N/NC(=O)COc2ccc(-c3ccccc3)cc2)c1	-	-	-	?	0
N/C(=N\OC(=O)c1cccc(F)c1)c1cccc([N+](=O)[O-])c1	0	?	0	1.51µM	-
O=C(c1cc(COc2ccc(F)cc2F)on1)N1CCN(C(=O)c2ccco2)CC1	0	0	0	0	-
Cc1cc(C)c2nc(Nc3nc(-c4ccccc4)cc(=O)[nH]3)nc(C)c2c1	0	0	0	1.69µM	-
CCOC(=O)c1sc(NC(=S)NC(=O)C2CCCC2)cc1C	0	0	0	0	-
O=C(c1cnn(C(=O)c2ccccc2)c1)c1ccccc1O	0	0	0	0	0
CCCCc1ccc(-c2nc(NC(=O)C3C4CCC(O4)C3C(=O)O)sc2C)cc1 (configuration not stated)	0	16.4µM	0	21.3µM	0
CCOc1ccccc1C(=O)Nc1cccc(-c2ccc(N3CCOCC3)nn2)c1	?	?	4.5µM	1.5µM	-
COCC(C)n1c(C)cc(C(=O)CSc2nnnn2C2CCCC2)c1C (configuration not stated)	?	?	?	4.26µM	-
COc1ccc(/C=N/NC(=S)Nc2cccc(C(=O)O)c2)cc1OC	0	0	0	5.36µM	0
COc1ccccc1NC(=O)COc1ccccc1C(=O)c1cnn(-c2ccccc2)c1	0	?	0	10.7µM	?
CCOCCCn1c(=N)c(C(=O)NCc2cccnc2)cc2c(=O)n3ccccc3nc21	-	-	-	0	0
COc1cc(C(=O)Nc2nc(N)n(-c3ccccc3)n2)cc(OC)c1OC	0	0	0	0	?
Cc1ccc(NC(=O)c2c(Cl)n(C)c3ccccc23)cc1	?	0	0	3.38µM	?
O=C(/C=C/c1ccccc1Cl)Nc1ccc(Cl)cn1	?	?	1.12µM	0	-
CCCn1c(C)cc(C(=O)COC(=O)c2ccc[nH]c2=O)c1C	?	?	1.3µM	2.7µM	-
SMILES	NPC1 promoter act	ELG1 genotoxic	Rab9 prom act	FLuc counter	SMN2 splice up
COc1cc(/C=N/NC(=O)c2cc(-c3cccs3)nc3ccccc23)ccc1O	0	0	0	6.75µM	-
Cc1cccc(/C(N)=N/OC(=O)c2cccc3ccccc23)c1	3.55µM	0	3.98µM	4.26µM	-
CCc1nn(CC(=O)N2CCN(c3ccc(OC)cc3)CC2)c(=O)c2cc3occc3n12	0	0	0	0	-
COc1ccc(/C=C/C(=O)Oc2cccc(/C=N/NC(=O)c3cccc(F)c3)c2)cc1	3.5µM	?	2.8µM	2.4µM	11µM
CCCCOc1ccc(-c2nnn(CCC(=O)N3CCOCC3)n2)cc1	?	?	?	12µM	0
Cc1cc(C(=O)Nc2ccccc2C(=O)O)ccc1NC(=O)COc1cccc([N+](=O)[O-])c1	0	0	0	24µM	-
CC(=O)Nc1ccc2nc(-c3cc(C)ccc3C)[nH]c2c1	-	-	-	?	0
CCOC(=O)[C@H]1[C@H]2COc3ccc(OC)cc3[C@@H]2N2C(=O)CN(Cc3ccc(OC)cc3)C(=O)[C@@]12C	0	0	0	0	-
COC(=O)C1=C(C)N(c2cc(Cl)cc(Cl)c2)C(=O)C1	0	0	0	0	0
Cc1ccc(NC(=O)CSc2nnc(-c3ccoc3C)n2CCCN(C)C)cc1Cl	0	0	0	0	-
CC(=O)Nc1ccc(O)c(-c2nc3ccccc3s2)c1	0	?	?	?	0
CCOC(=O)c1c(C)nc2c3ccccc3ccn12	0	4.1µM	2.2µM	3.8µM	13µM
CCc1ccccc1Nc1nn2c(=O)c3ccc(C(=O)NCc4ccccn4)cc3nc2s1	0	0	0	0	-
O=C(Nc1ccccc1)Nc1cccc(NC(=O)Nc2ccccc2)c1F	0	0	0	?	-
C/C(=N\NC(=S)Nc1ccc(F)cc1)c1ccc2c(c1)OCCO2	0	0	0	?	0
O=C(N/N=C/c1ccc(OC(=O)c2ccccc2)cc1)c1cccc(O)c1	0	0	0	0	0
COc1ccc(CCC(=O)OCC(=O)NCc2ccc3c(c2)OCO3)cc1	0	0	0	0	-
O=C(CCS(=O)(=O)c1ccccc1)NCCS(=O)(=O)c1ccccc1	0	0	0	0	0
COc1ccc(-c2csc(Nc3ncccc3C)n2)cc1	1.78µM	?	1.58µM	5.36µM	2.24µM
COc1ccc(NC(=O)CSc2nc3ccccc3c(=O)n2CCCC(=O)NCC2CCCO2)c(OC)c1 (configuration not stated)	0	0	0	0	-
COc1cccc(CNC(=O)C2CCN(c3nnc(N4CCCC4=O)s3)CC2)c1	0	0	0	0	-
Clc1ccc(SCc2nc3ccccc3[nH]2)cc1	?	0	?	9.5µM	0
C/C(=N\Nc1ccc(Cl)c(C(=O)O)c1)c1cccc([N+](=O)[O-])c1	?	0	?	19µM	-
Cc1ccc(-c2noc(/C=C/c3ccccc3)n2)cc1	?	0	?	9.5µM	?
CCN(CC)C(=O)CN1C(=O)COCC1=O	0	0	0	0	0
SMILES	NPC1 promoter act	ELG1 genotoxic	Rab9 prom act	FLuc counter	SMN2 splice up
CCOc1cccc2cc(C(=O)N3CCc4ccccc4C3)c(=O)oc12	0	0	0	0	0
Cc1ccnc(NC(=O)c2cccc(S(=O)(=O)N3CCN(c4ccccc4)CC3)c2)c1	0	?	?	1.9µM	-
COc1cc(/C=N/Nc2ncnc3sc4c(c23)CCC4)ccc1O	0	?	0	2.4µM	0
COc1ccc(C(=O)OCC(=O)Nc2ccc(Cl)cn2)cc1	0	0	0	0	-
CS(=O)(=O)Nc1ccccc1C(=O)Nc1ccc2c(c1)OCCO2	0	?	0	12µM	0
CCOC(=O)C(=O)Nc1ccc(OCc2ccccc2)cc1	0	0	0	?	-
O=C(N/N=C/C=C\c1ccccc1[N+](=O)[O-])c1cc(-c2ccccc2)nc2ccccc12	0	0	0	12µM	0
COc1ccc(Cn2c(C)nc3ccc([N+](=O)[O-])cc3c2=O)cc1	0	0	0	0	-
CC(=O)c1c(C)[nH]c(C(=O)Nc2cccc(S(=O)(=O)N3CCCC3)c2)c1C	-	16.4µM	-	-	-
CCc1nnc(NS(=O)(=O)c2ccc(N3C(=O)c4ccc(C(=O)O)cc4C3=O)cc2)s1	0	0	0	?	0

Bioassay records as filed in PubChem.
